# Assay results published in PubChem BioAssay AID1159580 (chemical genetic matrix, 2015).
# The whole screen tested about 5,500 compounds, of which about 2,000 (36%) were called active. Roughly 18% stayed inconclusive and do not appear here. The list shows a part of the results. Values without a mark were called inactive. No stated cut-off is given here; in the data, active means normalized growth mostly below about 0.91 (no sharp cut-off); inconclusive means no clear call, values can overlap the other calls; inactive means mostly above about 0.92.
# Assay: chemical genetic growth profiling, strain panel (AID 1159580);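 further: tested at 20 µM; growth read once vehicle control cultures reached saturation at 30 °C; 1 = growth at the plate median or of vehicle wells; lower values mean less growth of the strain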
# Conditions: growth OD
structure (smiles),measurement,setting,value
C=CC(C)(O)CC/C=C(\C)CCC=C(C)C (stereo not drawn),normalized growth,"S. cerevisiae deletion strains, locus YKL009W, strain mrt4, hits give low values",0.952
same,normalized growth,"S. cerevisiae deletion strains, locus YKL068W, hits give low values",0.994
same,normalized growth,"S. cerevisiae deletion strains, locus YKL085W, strain MDH1 (second series), hits give low values",0.996
same,normalized growth,"S. cerevisiae deletion strains, locus YKL085W, strain MDH1, hits give low values",0.996
same,normalized growth,"S. cerevisiae deletion strains, locus YKL160W, strain elf1, hits give low values",0.903
same,normalized growth,"S. cerevisiae deletion strains, locus YKL190W, strain CNB1, hits give low values",0.97
same,normalized growth,"S. cerevisiae deletion strains, locus YKR001C, strain vps1, hits give low values",1
same,normalized growth,"S. cerevisiae deletion strains, locus YKR026C, strain gcn3, hits give low values",0.951
same,normalized growth,"S. cerevisiae deletion strains, locus YKR091W, strain srl3, hits give low values",0.97
same,normalized growth,"S. cerevisiae deletion strains, locus YLL001W, strain dnm1, hits give low values",0.978
same,normalized growth,"S. cerevisiae deletion strains, locus YLL026W, hits give low values",0.972
same,normalized growth,"S. cerevisiae deletion strains, locus YLL041C, strain sdh2, hits give low values",0.973
same,normalized growth,"S. cerevisiae deletion strains, locus YLR027C, strain aat2, hits give low values",0.967
same,normalized growth,"S. cerevisiae deletion strains, locus YLR039C, strain RIC1, hits give low values",0.882
same,normalized growth,"S. cerevisiae deletion strains, locus YLR058C, strain SHM2, hits give low values",0.949
same,normalized growth,"S. cerevisiae deletion strains, locus YLR102C, strain apc9, hits give low values",1
same,normalized growth,"S. cerevisiae deletion strains, locus YLR113W, strain HOG1, hits give low values",0.868
same,normalized growth,"S. cerevisiae deletion strains, locus YLR221C, strain rsa3, hits give low values",0.9 (active)
same,normalized growth,"S. cerevisiae deletion strains, locus YLR258W, strain gsy2, hits give low values",0.966
same,normalized growth,"S. cerevisiae deletion strains, locus YLR262C, strain YPT6 (second series), hits give low values",0.842 (active)
same,normalized growth,"S. cerevisiae deletion strains, locus YLR262C, strain YPT6, hits give low values",0.926
same,normalized growth,"S. cerevisiae deletion strains, locus YLR268W, strain sec22, hits give low values",1
same,normalized growth,"S. cerevisiae deletion strains, locus YLR320W, strain mms22, hits give low values",0.846 (active)
same,normalized growth,"S. cerevisiae deletion strains, locus YLR330W, strain CHS5, hits give low values",0.925
same,normalized growth,"S. cerevisiae deletion strains, locus YLR342W, strain FKS1 (second series), hits give low values",0.878
same,normalized growth,"S. cerevisiae deletion strains, locus YLR342W, strain FKS1, hits give low values",0.974
same,normalized growth,"S. cerevisiae deletion strains, locus YLR357W, strain rsc2, hits give low values",0.81 (active)
same,normalized growth,"S. cerevisiae deletion strains, locus YLR370C, strain arc18, hits give low values",0.921
same,normalized growth,"S. cerevisiae deletion strains, locus YLR371W, strain rom2, hits give low values",0.962
same,normalized growth,"S. cerevisiae deletion strains, locus YLR384C, strain iki3, hits give low values",0.98
same,normalized growth,"S. cerevisiae deletion strains, locus YLR418C, strain cdc73, hits give low values",0.911
same,normalized growth,"S. cerevisiae deletion strains, locus YML016C, strain PPZ1, hits give low values",0.996
same,normalized growth,"S. cerevisiae deletion strains, locus YML032C, strain rad52, hits give low values",0.926
same,normalized growth,"S. cerevisiae deletion strains, locus YML120C, strain ndi1, hits give low values",0.919
same,normalized growth,"S. cerevisiae deletion strains, locus YML124C, strain tub3, hits give low values",1.01
same,normalized growth,"S. cerevisiae deletion strains, locus YMR058W, strain fet3, hits give low values",0.95
same,normalized growth,"S. cerevisiae deletion strains, locus YMR078C, strain ctf18, hits give low values",1.01
same,normalized growth,"S. cerevisiae deletion strains, locus YMR125W, strain sto1, hits give low values",0.828 (active)
same,normalized growth,"S. cerevisiae deletion strains, locus YMR129W, hits give low values",0.967
same,normalized growth,"S. cerevisiae deletion strains, locus YMR205C, strain PFK2, hits give low values",0.911
same,normalized growth,"S. cerevisiae deletion strains, locus YMR223W, strain ubp8, hits give low values",0.957
same,normalized growth,"S. cerevisiae deletion strains, locus YMR231W, strain pep5, hits give low values",0.999
same,normalized growth,"S. cerevisiae deletion strains, locus YMR307W, strain GAS1, hits give low values",0.621
same,normalized growth,"S. cerevisiae deletion strains, locus YNL067W, strain RPL9B, hits give low values",0.943
same,normalized growth,"S. cerevisiae deletion strains, locus YNL071W, strain lat1, hits give low values",0.85 (active)
same,normalized growth,"S. cerevisiae deletion strains, locus YNL153C, strain GIM3, hits give low values",0.921
same,normalized growth,"S. cerevisiae deletion strains, locus YNL183C, strain NPR1, hits give low values",0.948
same,normalized growth,"S. cerevisiae deletion strains, locus YNL209W, strain ssb2, hits give low values",0.977
same,normalized growth,"S. cerevisiae deletion strains, locus YNL233W, strain BNI4, hits give low values",0.788 (active)
same,normalized growth,"S. cerevisiae deletion strains, locus YNL248C, strain rpa49, hits give low values",0.883 (active)
same,normalized growth,"S. cerevisiae deletion strains, locus YNL250W, strain rad50, hits give low values",0.994
same,normalized growth,"S. cerevisiae deletion strains, locus YNL271C, strain bni1, hits give low values",1
same,normalized growth,"S. cerevisiae deletion strains, locus YNL298W, strain CLA4, hits give low values",0.951
same,normalized growth,"S. cerevisiae deletion strains, locus YNL307C, strain MCK1, hits give low values",1
same,normalized growth,"S. cerevisiae deletion strains, locus YNL322C, strain KRE1 (second series), hits give low values",0.993
same,normalized growth,"S. cerevisiae deletion strains, locus YNR049C, strain mso1, hits give low values",0.966
same,normalized growth,"S. cerevisiae deletion strains, locus YNR052C, strain pop2, hits give low values",0.933
same,normalized growth,"S. cerevisiae deletion strains, locus YOL006C, strain TOP1, hits give low values",0.816
same,normalized growth,"S. cerevisiae deletion strains, locus YOL012C, strain htz1",0.833
same,normalized growth,"S. cerevisiae deletion strains, locus YOL147C, strain pex11, hits give low values",0.987
same,normalized growth,"S. cerevisiae deletion strains, locus YOR001W, strain rrp6, hits give low values",0.887 (active)
same,normalized growth,"S. cerevisiae deletion strains, locus YOR061W, strain CKA2, hits give low values",0.977
same,normalized growth,"S. cerevisiae deletion strains, locus YOR069W, strain VPS5, hits give low values",0.984
same,normalized growth,"S. cerevisiae deletion strains, locus YOR070C, strain gyp1, hits give low values",0.981
same,normalized growth,"S. cerevisiae deletion strains, locus YOR080W, strain dia2, hits give low values",0.972
same,normalized growth,"S. cerevisiae deletion strains, locus YOR083W, strain WHI5, hits give low values",0.882 (active)
same,normalized growth,"S. cerevisiae deletion strains, locus YOR106W, strain vam3, hits give low values",0.881
same,normalized growth,"S. cerevisiae deletion strains, locus YOR136W, strain idh2, hits give low values",1.01
same,normalized growth,"S. cerevisiae deletion strains, locus YOR144C, strain elg1, hits give low values",0.999
same,normalized growth,"S. cerevisiae deletion strains, locus YOR184W, strain ser1, hits give low values",0.941
same,normalized growth,"S. cerevisiae deletion strains, locus YOR231W, strain MKK1, hits give low values",0.873
same,normalized growth,"S. cerevisiae deletion strains, locus YOR265W, strain rbl2, hits give low values",0.983
same,normalized growth,"S. cerevisiae deletion strains, locus YOR270C, strain vph1, hits give low values",0.757 (active)
same,normalized growth,"S. cerevisiae deletion strains, locus YOR290C, strain snf2, hits give low values",0.875
same,normalized growth,"S. cerevisiae deletion strains, locus YOR316C, strain cot1, hits give low values",0.997
same,normalized growth,"S. cerevisiae deletion strains, locus YPL051W, strain arl3, hits give low values",0.907 (active)
same,normalized growth,"S. cerevisiae deletion strains, locus YPL055C, strain LGE1, hits give low values",0.88
same,normalized growth,"S. cerevisiae deletion strains, locus YPL078C, strain atp4, hits give low values",0.863 (active)
same,normalized growth,"S. cerevisiae deletion strains, locus YPL106C, strain sse1, hits give low values",0.793 (active)
same,normalized growth,"S. cerevisiae deletion strains, locus YPL240C, strain hsp82, hits give low values",0.96
same,normalized growth,"S. cerevisiae deletion strains, locus YPL241C, strain CIN2, hits give low values",1
same,normalized growth,"S. cerevisiae deletion strains, locus YPL256C, strain CLN2, hits give low values",0.838
same,normalized growth,"S. cerevisiae deletion strains, locus YPR119W, strain clb2, hits give low values",1.02
same,normalized growth,"S. cerevisiae deletion strains, locus YPR141C, strain kar3, hits give low values",1
same,normalized growth,"S. cerevisiae deletion strains, locus YPR163C, strain tif3, hits give low values",1.02
same,normalized growth,"S. cerevisiae deletion strains, locus YPR167C, strain met16, hits give low values",0.988
same,normalized growth,"S. cerevisiae deletion strains, strain wtn01, hits give low values",0.99
same,normalized growth,"S. cerevisiae strains, strain wild type, hits give low values",0.924
